According to the supplement of paper PMC3334620:
Over roughly 33,000 sequences, “E-score (-0.5 to 0.5)” has its median near -0.054; the highest 2% begin near 0.39. Shown is part of a subset that was picked to be rich in the highest values.

Molecular target: Ylr278c (UniProt Q05854)
Test: PBM E-score (8-mer binding enrichment) (E-score (-0.5 to 0.5)); higher = stronger / more preferred TF binding
Settings: protein concentration: 200 nM; construct: GST-DNA-binding domain
In short: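 E-scores (a modified Wilcoxon-Mann-Whitney statistic) were assigned by the Universal PBM Analysis Suite to every ungapped eight-base word pooled with its reverse complement. The input came from universal all-10-mer Agilent arrays made double-stranded by primer extension and probed with GST-tagged yeast transcription factors at about 100-200 nM. Fluorescent anti-GST detected bound protein, and masliner normalised the scans.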

UniProt Q05854, sequence (Q05854 whole entry): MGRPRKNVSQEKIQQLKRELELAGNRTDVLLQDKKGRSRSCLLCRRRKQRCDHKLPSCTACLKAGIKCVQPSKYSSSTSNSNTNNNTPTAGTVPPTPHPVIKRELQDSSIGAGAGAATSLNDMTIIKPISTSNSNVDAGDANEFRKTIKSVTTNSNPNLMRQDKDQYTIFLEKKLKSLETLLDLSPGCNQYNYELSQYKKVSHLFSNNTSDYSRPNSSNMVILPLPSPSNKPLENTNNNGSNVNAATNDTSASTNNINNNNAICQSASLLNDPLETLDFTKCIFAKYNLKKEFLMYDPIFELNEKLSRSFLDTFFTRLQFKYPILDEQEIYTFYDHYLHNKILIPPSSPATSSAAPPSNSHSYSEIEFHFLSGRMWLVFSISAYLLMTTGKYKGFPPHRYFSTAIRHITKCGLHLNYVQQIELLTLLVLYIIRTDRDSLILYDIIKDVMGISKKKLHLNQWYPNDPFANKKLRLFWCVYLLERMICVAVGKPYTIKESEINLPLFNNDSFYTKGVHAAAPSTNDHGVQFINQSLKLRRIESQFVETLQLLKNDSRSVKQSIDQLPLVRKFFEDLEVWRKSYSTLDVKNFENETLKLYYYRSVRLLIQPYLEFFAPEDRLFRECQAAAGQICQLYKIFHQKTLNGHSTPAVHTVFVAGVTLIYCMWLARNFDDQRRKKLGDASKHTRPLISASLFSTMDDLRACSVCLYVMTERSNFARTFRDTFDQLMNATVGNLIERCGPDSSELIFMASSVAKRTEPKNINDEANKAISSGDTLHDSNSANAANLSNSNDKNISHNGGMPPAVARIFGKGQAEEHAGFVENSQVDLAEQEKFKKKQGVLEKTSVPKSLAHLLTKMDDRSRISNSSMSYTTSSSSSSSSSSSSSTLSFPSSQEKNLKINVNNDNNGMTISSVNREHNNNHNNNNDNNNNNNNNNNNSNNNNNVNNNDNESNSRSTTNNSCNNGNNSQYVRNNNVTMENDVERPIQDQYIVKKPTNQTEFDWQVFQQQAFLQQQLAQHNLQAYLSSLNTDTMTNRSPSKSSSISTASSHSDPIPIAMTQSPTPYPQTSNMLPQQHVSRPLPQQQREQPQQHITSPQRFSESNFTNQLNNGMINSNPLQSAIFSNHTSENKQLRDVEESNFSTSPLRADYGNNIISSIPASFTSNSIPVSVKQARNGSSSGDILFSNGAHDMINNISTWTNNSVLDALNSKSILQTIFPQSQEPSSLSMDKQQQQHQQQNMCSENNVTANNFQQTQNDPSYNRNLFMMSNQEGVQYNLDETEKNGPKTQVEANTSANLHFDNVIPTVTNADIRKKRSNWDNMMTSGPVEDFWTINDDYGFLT

Sequence	PBM E-score
AGTTCCGC	0.383
CCCCGGAA	0.406
ATGTCGGG	0.222
AGCAATCG	-0.0973
ATCCCGGA	0.44
AATCTTGA	-0.172
ATGGGTTG	-0.114
ACCTCCGC	0.425
ATCCGCCG	0.401
CCGCGCAG	0.274
TTAAAAAA	-0.12
GACCATGA	0.0081
CCCAACCG	-0.0967
ATAAGTTG	-0.0479
TATTCCAA	-0.177
AGAACGGA	0.256
CTGCGGCC	0.2
GGTTAGAA	-0.15
TAACAACA	-0.124
GGGCGGAC	0.399
CATATGGC	-0.0951
ATGTTGCC	-0.036
CAGAGAAG	-0.15
CATTCCGC	0.32
ACCTACAA	-0.178

Sequence	PBM E-score
AACGGACT	0.328
CCTCGGTA	-0.0307
CATCAGTA	-0.233
TAAGGGCA	-0.144
GCATCGGA	0.437
AAGTCCTC	0.122
ACCGGATG	0.279
GTCCGAAA	0.426
CGTCCGGA	0.43
CCACCGAA	-0.0526
ACGCGGAC	0.342
CGCTCCGC	0.317
ACCGGCAA	0.285
CATTCCGA	0.391
AATCGGAG	0.466
AGCGTGGC	-0.0918
ATGGAGAA	0.148
CCGGATAG	0.347
ATCCGTTC	0.183
CATTGGGA	-0.198
AGGAGTTA	0.232
TAGTCCCA	-0.284
ATTCTAGA	-0.171
GCGCCGGA	0.432
AACGCCGG	0.424

Sequence	PBM E-score
ACTAGTGG	-0.0388
CGGAGGAA	0.436
CTTAGTCA	-0.184
ACACCTGG	-0.243
AATCCGTC	0.297
CGCCGGAC	0.447
CCCTCAGC	-0.0523
GTGCCTTA	-0.129
AAACCCGC	0.287
CATCCGAG	0.193
GACTAAAC	-0.0103
CTGAGGCC	0.115
GTCCGAGA	0.416
CCACGGAG	0.418
AAGTGCCT	-0.328
CGCGTTAA	0.0131
CTGTCGGA	0.404
ATTCCGAC	0.451
ATTGGAAC	-0.0837
CAAAGGTC	-0.224
AGTCAGTA	0.00611
AGCTCCCG	0.0891
ACCCTAAG	-0.173
AAGCGGCG	0.222
GCTCGGAC	0.382

Sequence	PBM E-score
ATATCGGC	0.319
AACCTCCT	-0.122
GTGTCGTA	-0.209
ACTCCAAG	-0.198
AGCGGAAG	0.305
AAATTCCA	0.115
GCGGCGCC	0.289
ATTTCGGA	0.45
CACTCCTG	-0.0899
AAGCCGTG	0.00789
CCGACGCG	0.394
ATGTCCTG	-0.0169
ACTCCTGA	0.0258
AATATCGC	0.125
ACTAGCAA	-0.104
ATCCGTCC	0.18
GAGGGTCC	0.173
CAATCGGG	0.219
TCCGGAAA	0.456
CGGGAGAC	0.302
ACACCGGA	0.416
GCAGAGCC	-0.128
CTCCGTTA	0.347
AAACAGAA	-0.207
AACGGATA	0.292

Sequence	PBM E-score
AAACCAGC	0.0107
CGGAGCCC	0.37
GGGAGATA	-0.0385
AAGGTGCC	-0.0322
CACGCCGA	0.211
GGCGGAAA	0.328
GGACGGAC	0.359
GTGCCGTA	0.0749
GCCAGTTA	-0.0644
GAAATGAC	-0.0184
ACGCGGAG	0.421
ATCTCCGC	0.47
CGAGATCA	0.013
CGCCGAAA	0.358
ACGGACTC	0.304
CACTAAAG	-0.169
ATCTCAGG	-0.0988
TACGCGGA	0.309
ACTCCGGC	0.476
CGGAGAGA	0.402
CGGAACAG	0.388
GTATTGTA	0.0802
CTTACCTC	-0.0434
AGTAAGTG	-0.128
CGAATGGA	-0.121

Sequence	PBM E-score
CCTCCAAC	-0.212
ATATCCGA	0.387
TCCGGAGA	0.483
ATCTCGGA	0.406
GAGGCCGA	0.217
CGGACGGA	0.397
CTGCGACA	0.094
CCGTTGAC	0.0534
GCCGGAAC	0.432
AGCTCCGG	0.458
AGACACTG	-0.321
GCGGAATA	0.396
AGAAGAGG	-0.194
CCGGATCC	0.42
AATGCCGT	0.381
ACGGAACA	0.27
GTGGCAAC	-0.0372
CCAGCTCG	-0.106
GTGGCCTA	-0.135
AGCGGACA	0.294
AATCGGAT	0.384
ACTAAGGG	-0.0488
CAAGCCGG	0.263
CACGGAGG	0.394
ACATCAAC	0.05

Sequence	PBM E-score
GGCGACGA	-0.172
GGCGGATA	0.293
CCGAGGAG	0.183
TATCGGAA	0.413
ACTTAAGG	-0.105
ATAGCTCG	-0.0396
GCCAGAGA	-0.194
CATGTACG	-0.0652
ACGGATTA	0.205
AAGCCCGA	0.27
AATCCGAA	0.39
GGGAGAAA	0.0906
CCCTAGCG	-0.352
AATCCGTG	0.26
CCTGACTA	-0.0923
GTCGGGCA	0.0838
GTCCGGCA	0.41
ATTGTCCC	0.0603
GATGGGGC	-0.023
AATAAGAC	-0.228
ACGCTCTG	-0.251
AGAAGGCC	0.0969
AAACACCT	-0.135
ATATTCCG	0.43
CACTCCTC	0.0388

Sequence	PBM E-score
AAGTTCAA	0.118
ATAAGTTA	-0.103
TACTCCGA	0.479
AACCGGCC	0.275
CAACCCGG	0.229
AAATCAGT	0.0231
CGGAGCAG	0.417
GCTCCGGA	0.464
CGGCGCCA	0.214
AGGGATTA	-0.223
CTGAGTCC	0.00022
ATGTTCCC	-0.0151
CTCCGTTC	0.394
CAGGTCAG	-0.0413
CCCTCCGG	0.388
ACGCTCCG	0.399
AGTTAGAC	-0.0203
ATCGGACG	0.357
CAACAGAG	-0.0308
ATCCCGAG	0.308
CGCCTCCA	0.0143
CGAACGCA	0.106
ACATCCGC	0.352
GATCGGGA	0.227
CGAGCTTC	0.028

Sequence	PBM E-score
AACTGCCA	-0.249
CCTTCGGA	0.424
GGTATCGA	-0.0372
TAGTCCAA	-0.0998
AATGGTAA	0.0806
GTAAGAAA	-0.0755
CGTTCGCC	0.145
AGACCCAC	-0.00095
CTCTCGGC	0.181
AGGGAGCG	-0.14
CCCCTAAC	-0.141
CCCAGAGA	-0.233
AAAATCCG	0.451
CCGGTATC	0.32
CCTCCAAG	-0.202
GACCGAAC	0.122
ACATCGAG	-0.288
CTTAAGAA	-0.14
CAGAAATA	0.0765
GATTATGA	-0.0204
AGTGCGGG	0.258
CCCGCGGG	0.363
GAGGATAC	-0.125
GTCCCAGA	-0.235
